In PubChem BioAssay (NCATS):
Inconclusive results are not listed. Entries that show only a call come without a potency. Activity calls are given as the source filed them. Unless noted, calls follow the shape of the dose curve; as a rule, active = well fitted curve in the direction sought with a large enough effect; inconclusive = small, poorly fitted or top-dose-only effect, or another doubt; inactive = no such curve, though single readings can be large; an effect the other way counts as inactive or inconclusive.

How the values were obtained:
[1] = MultiTox-Fluor Cytotoxicity Assay - LYMP1-001 - Live Cells (AID 947); conditions: LYMP1-001 lymphoblastoid cells, live-cell protease fluorescence viability; series mostly up to 92.2 µM
[2] = Cell Viability - LYMP2-005 (AID 967); conditions: LYMP2-005 lymphoblastoid cell viability; series mostly up to 92.2 µM
In short: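 Luciferase-based ATP quantitation served as the viability measure in human lymphoblastoid LYMP2-005 cells exposed to test compounds for 24 h at 37 C in complete culture medium. Potency (AC50) was obtained by fitting concentration-response curves with the Hill equation.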

[3] = target: Androgen receptor (Homo sapiens) (UniProt P10275); assay: qHTS assay for small molecule antagonists of androgen receptor signaling (AID 588516; active = well fitted curve in the direction sought with a large enough effect in the signal ratio, with a control signal flat, not every such curve was filed as active; the % refers to the signal ratio; also: potency is read from the fitted curve at half-maximal effect); conditions: AR-UAS-bla HEK293, beta-lactamase ratio, antagonist mode, 16 h; series mostly up to 76.8 µM
Androgen receptor (Homo sapiens), sequence (P10275 whole entry, looked up): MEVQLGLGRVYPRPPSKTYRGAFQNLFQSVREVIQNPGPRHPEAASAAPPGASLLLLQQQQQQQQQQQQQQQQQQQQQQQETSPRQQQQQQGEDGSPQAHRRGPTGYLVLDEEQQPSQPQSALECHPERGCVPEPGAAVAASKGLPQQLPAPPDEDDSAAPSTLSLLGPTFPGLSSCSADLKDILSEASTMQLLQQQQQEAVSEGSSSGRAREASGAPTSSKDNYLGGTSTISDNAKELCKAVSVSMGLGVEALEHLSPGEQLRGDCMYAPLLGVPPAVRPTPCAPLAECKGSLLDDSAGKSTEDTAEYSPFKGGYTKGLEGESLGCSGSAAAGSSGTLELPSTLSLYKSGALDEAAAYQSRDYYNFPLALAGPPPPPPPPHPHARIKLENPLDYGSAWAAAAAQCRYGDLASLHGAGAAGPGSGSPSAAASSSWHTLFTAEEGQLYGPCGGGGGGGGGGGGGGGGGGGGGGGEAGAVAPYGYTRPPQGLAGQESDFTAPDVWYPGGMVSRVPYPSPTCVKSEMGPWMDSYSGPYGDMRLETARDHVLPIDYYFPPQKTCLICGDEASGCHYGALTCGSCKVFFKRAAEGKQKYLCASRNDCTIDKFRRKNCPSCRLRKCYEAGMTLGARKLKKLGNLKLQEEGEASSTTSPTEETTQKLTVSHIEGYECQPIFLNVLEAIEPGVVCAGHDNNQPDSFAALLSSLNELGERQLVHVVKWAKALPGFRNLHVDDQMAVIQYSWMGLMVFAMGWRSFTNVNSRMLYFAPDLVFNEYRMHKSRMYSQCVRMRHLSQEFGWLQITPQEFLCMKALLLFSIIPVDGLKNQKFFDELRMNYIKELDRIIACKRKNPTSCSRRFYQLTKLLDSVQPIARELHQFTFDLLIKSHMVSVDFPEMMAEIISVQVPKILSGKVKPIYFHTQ
In short: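 Compounds tested in titration against 10 nM R1881 in AR-responsive bla reporter HEK 293 cells; CCF4 fluorescence (460/530 nm) after 16 h exposure gave IC50 and efficacy.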

**Q.** For `CN1[C@H]2CC(OC(=O)[C@H](CO)c3ccccc3)C[C@H]1[C@H]1O[C@H]12` (stereo partly drawn), which Potency [1] is on record?
**A.** Its Potency is “inactive”.

**Q.** And the Potency [2]?
**A.** Its Potency is “inactive”.

**Q.** Which Potency [3] does the source give for `CC(C)N(C(=O)CCl)c1ccccc1` here?
**A.** Its Potency is 39.8 µM (active).
